This is an account of results in PubChem BioAssay (NCATS).

Results filed as inconclusive are left out. Values without a mark were called inactive. The source made the active and inactive calls. Calls come from the whole dose curve; as a rule, active = well fitted inhibition curve with a large enough effect; inconclusive = small, poorly fitted or top-dose-only effect; inactive = no such curve, though single readings can be large or run the other way.
Potency is the fitted concentration of half-maximal effect.

This experiment is described as follows: BET inhibitor-based combinations targeting novel dependencies in MECOM-rearranged (r) AML: MV-4-11 cell line (AID 2202233).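 For viability, % of control: plate controls were DMSO for no effect and blank wells for full effect.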 Note: nearly all actives have a fitted effect of over 45% in size. Particulars: MV-4-11 AML viability, CellTiter-Glo luminescence, 48 h; series mostly up to 46 µM; viability, % of control: at the top concentration. The source says:
Ecotropic viral insertion site 1 (EVI1) is located on chromosome 3q26.2 as part of the MECOM (MDS and EVI1 complex) locus. Under normal hematopoiesis, EVI1 is a regulator of hematopoietic stem cell maintenance and self-renewal and EVI1 levels decrease as the cells differentiate. In approximately 5-10% of de novo acute myeloid leukemia (AML) EVI1 is aberrantly expressed, including Chromosomal inv(3)(q21;q26.2) or t(3;3)(q21;q26.2) alterations (MECOM-r) that account for about 50% of AML with EVI1 overexpression 31. AMLs with high levels of EVI1 have a poor prognosis and an overall survival time averaging between 10-14 months. EVI1 overexpression confers resistance in leukemia cells, highlighting the need to develop new targeted therapies for EVI1 overexpressing AMLs. Here, we performed an unbiased chemical drug screening by evaluating the single agent activity of a collection of 2,480 oncology-focused, approved and investigational drugs (NCATS Mechanism Interrogation Plates, MIPE v5.0) against a panel of seven AML cell lines. These included four MECOM-r cell-lines (AML-191, AML-194, UCSD-AML1 and HNT-34) and three non-MECOM-r AMLs (MV4-11, OCI-AML3 and SET-2). Exploiting the mechanistic redundancy built in the library, we identified target-level sensitivities in MECOM-r AML cells and relative activity as compared to other AML subtypes.
A collection of 2480 mechanistically annotated dugs (MIPE v5.0) was used to screen four 3q26.2 rearranged AML cell lines and three non-3q26.2 rearranged AML cell lines. This library purposely exploits redundancy by including multiple inhibitors of key onco-targets, while simultaneously encompassing mechanistic diversity, targeting more than 800 distinct mechanisms of action. Briefly, cells were seeded in 5 uL of growth media using a Multidrop Combi dispenser into 1536 well white polystyrene tissue culture treated plates (Corning) at a density of 500cells/well. For each cell-line, for each of the 2480 drugs in MIPE v5.0 library, an 11-point dose curve was generated via a 1536 pin-tool. Plates were incubated for 48 hr at standard incubator conditions, covered by a stainless steel gasketed lid to prevent evaporation. Cell viability was determined by luminescence based, Cell Titer Glo assay (Promega). In detail, 3 uL of Cell Titer Glo were added to each well and plates were incubated at room temperature for 15 min with a stainless-steel lid in place. Luminescence readings were taken using a Viewlux (PerkinElmer) with a 2 s exposure time per plate. Compound dose-response curves were normalized to DMSO and empty well controls on each plate. Quantitative drug activity data from dose-response curves was determined utilizing area Under the Curve (AUC) and Z-transformed AUC (Z-AUC, a mean-centering transformation applied to each individual cell-line screened).
A general note: In ATP-based viability assays light output follows the ATP content of the culture.
In the case of `CCCCCCOC(=O)NC(=N)c1ccc(NCc2nc3cc(C(=O)N(CCC(=O)OCC)c4ccccn4)ccc3n2C)cc1`, the Potency was 8.33 µM (active).

`CC(C)(Sc1cc(C(C)(C)C)c(O)c(C(C)(C)C)c1)Sc1cc(C(C)(C)C)c(O)c(C(C)(C)C)c1`: the “viability, % of control” value is 127%.

With `Cc1cc(C2CCCCC2)n(O)c(=O)c1`, the Potency was 4.17 µM (active).

Turning to `CN1CCc2c(n(Cc3ccc(C(=O)NO)cc3)c3ccccc23)C1`, the Potency was 20.9 µM (active).

In the case of `O=C(O)c1c(Cl)c(Cl)c(Cl)c(Cl)c1-c1c2cc(I)c(=O)c(I)c-2oc2c(I)c(O)c(I)cc12`, the “viability, % of control” value was 62.3%.

As for `Nc1ncn([C@@H]2O[C@H](CO)[C@@H](O)[C@H]2O)c(=O)n1`, the Potency was 3.32 µM (active).

For the compound `CC1=C(C)C(=O)C(C(CCCCCC(=O)O)c2ccccc2)=C(C)C1=O` (stereo not given), the “viability, % of control” value was 103%.

For `CN1CCN(Cc2ccc(NC(=O)Nc3ccc(Oc4cc(NC(=O)C5CC5)ncn4)cc3)cc2C(F)(F)F)CC1`, the Potency was 0.0037 µM (active).

Consider `NC(=O)c1cccnc1`, for which the “viability, % of control” value was 125%.

For `Cc1ccc(S(=O)(=O)Cc2nc(-c3ccc(C(=O)NCc4cccnc4)cc3)oc2C)cc1`, the Potency is 0.132 µM (active).

As to `CCCCCCCCCCCCc1ccc(S(=O)(=O)Nc2nncs2)cc1`, the “viability, % of control” value is 119%.

In the case of `Cc1cccc(Nc2nc(N[C@@H]3CCCC[C@H]3N)ncc2C(N)=O)c1`, the Potency was 2.63 µM (active).

Consider `Cc1c(-c2ccc(O)cc2)n(Cc2ccc(OCCN3CCCCCC3)cc2)c2ccc(O)cc12`, for which the Potency was 16.6 µM (active).

`CC1=CC(=O)c2ccccc2C1=O`: the Potency is 7.42 µM (active).

As for `O=C(O)CC1CCC(c2ccc(-c3ccc(Nc4ccc(C(F)(F)F)nc4)cn3)cc2)CC1` (stereo not given), the “viability, % of control” value was 117%.

In the case of `C#C[C@]1(O)CC[C@H]2[C@@H]3CCC4=CC(=O)CC[C@@H]4[C@H]3CC[C@@]21CC`, the Potency is 13.2 µM (active).

For `CCN1CCN(Cc2ccc(Nc3ncc(F)c(-c4cc(F)c5nc(C)n(C(C)C)c5c4)n3)nc2)CC1`, the Potency is 0.296 µM (active).

For the compound `CN(C)CCN1C(=O)c2cccc3cc(N)cc(c23)C1=O`, the Potency was 3.72 µM (active).

On to `COc1c(C)c2c(c(O)c1C/C=C(\C)CCC(=O)O)C(=O)OC2`, for which the Potency is 0.742 µM (active).

Take `Nc1nccc(Oc2ccc(NC(=O)c3c[nH]cc(-c4ccc(F)cc4)c3=O)cc2F)c1Cl`: the Potency is 0.0372 µM (active).

On to `OCCN1C[C@H](O)[C@@H](O)[C@H](O)[C@H]1CO`, for which the “viability, % of control” value is 109%.

For `CC(C)COCC(CN(Cc1ccccc1)c1ccccc1)N1CCCC1` (stereo not given), the Potency is 26.3 µM (active).

On to `CN1CCC(CNc2ccc3ncc(-c4cccc(OC(F)(F)F)c4)n3n2)CC1`, for which the Potency is 0.166 µM (active).

`CNC(=O)c1cc(Oc2ccc(NC(=O)Nc3ccc(Cl)c(C(F)(F)F)c3)c(F)c2)ccn1`: the Potency was 0.59 µM (active).

As to `CC(C)(N)C(=O)N[C@H](COCc1ccccc1)C(=O)N1CCC2(CC1)CN(S(C)(=O)=O)c1ccccc12`, the Potency is 10.5 µM (active).

As for `CC(C)Oc1ccc2c(=O)c(-c3ccccc3)coc2c1`, the “viability, % of control” value is 104%.

In the case of `Cn1c(=O)c2c(ncn2C)n(C)c1=O`, the “viability, % of control” value is 89.8%.

Regarding `COc1cc(N2CCC(N3CCN(C)CC3)CC2)ccc1Nc1ncc(Cl)c(Nc2ccccc2S(=O)(=O)C(C)C)n1`, the Potency was 0.468 µM (active).

In the case of `COc1cc(OC)c(C(=O)CCCN2CCCC2)c(OC)c1`, the “viability, % of control” value is 94.2%.

`Cc1nc2ccc(-n3ncc(C(=O)c4cc5ccccc5[nH]4)c3N)cc2[nH]1`: the Potency was 6.61 µM (active).

In the case of `C[C@@H](Oc1cc(-n2cnc3ccc(CN4CCN(C)CC4)cc32)sc1C(N)=O)c1ccccc1C(F)(F)F`, the Potency is 0.105 µM (active).

On to `NCCCCCC(=O)O`, for which the “viability, % of control” value was 134%.

As to `CCOC(=O)C(C)Oc1cccc2c(=O)n(CC(=O)Nc3ccc4c(c3)OCCO4)ccc12` (stereo not given), the Potency was 3.32 µM (active).

On to `CS(=O)(=O)CCNCc1ccc(-c2ccc3ncnc(Nc4ccc(OCc5cccc(F)c5)c(Cl)c4)c3c2)o1`, for which the Potency was 18.6 µM (active).

In the case of `Cc1ccc(Nc2nccc(N(C)c3ccc4c(C)n(C)nc4c3)n2)cc1S(N)(=O)=O`, the Potency was 5.25 µM (active).

As for `CS(=O)(=O)OCCCCOS(C)(=O)=O`, the “viability, % of control” value is 110%.

In the case of `O=C(Nc1cc(C(F)(F)F)cc(C(F)(F)F)c1)c1cc(Cl)ccc1O`, the Potency was 1.86 µM (active).

Regarding `COc1cc(OC2CCN(C)CC2)ccc1Nc1ncc2c(n1)n(C1CCCC1)c(=O)n2C`, the Potency is 3.32 µM (active).

For the compound `O=C1c2ccccc2-c2n[nH]c3cccc1c23`, the Potency is 3.32 µM (active).

With `NC(=O)c1noc([C@H](CCCC2CCCCC2)CC(=O)NO)n1`, the Potency is 18.6 µM (active).
